Reference: PubChem BioAssay (Tox21)
Records with an inconclusive call do not appear. Active and inactive are the calls of the source. Unless noted, the call rests on the fitted dose curve.

Tested on: not listed separately
Experiment: p53 small molecule agonists, cell-based qHTS assay: qHTS cell viability counter screen (AID 1963581); further: nearly all actives have a fitted effect of over 45% in size
Conditions: p53RE-bla HCT-116 viability, ATP luminescence, 16 h; series mostly up to 66 µM; activity change, negative = cytotoxicity: at the top concentration
Method in brief: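 In the same plates used for the p53 bla reporter, HCT-116 cells given compounds for 16 h at 37 C received CellTiter-Glo; luminescence was recorded 30 min later at room temperature.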
On the % scale 0 is the no-effect control and ±100 the full control effect.

| Compound | activity change, negative = cytotoxicity |
| --- | --- |
| O=C(O)c1cc(C(=O)O)c(C(=O)O)cc1C(=O)O | -16.8% (inactive) |
| COS(=O)(=O)C(F)(F)F | 15.3% (inactive) |
| CC(C)(Sc1cc(C(C)(C)C)c(O)c(C(C)(C)C)c1)Sc1cc(C(C)(C)C)c(O)c(C(C)(C)C)c1 | -3.4% [at 30.3 µM] (inactive) |
| CC(C)NCCCC1(C(N)=O)c2ccccc2-c2ccccc21 | -2.52% [at 30.3 µM] (inactive) |
| CCCCCc1ccc(N)cc1 | 5.07% (inactive) |
| CC/C=C\CCOC(=O)c1ccccc1O | -13.6% (inactive) |
| CC1(C)CC(OC(=O)CCCCCCCCC(=O)OC2CC(C)(C)NC(C)(C)C2)CC(C)(C)N1 | -0.213% [at 13.5 µM] (inactive) |
| O=C(O)CCCC[P+](c1ccccc1)(c1ccccc1)c1ccccc1 | -2.69% [at 30.3 µM] (inactive) |
| CCCCCCCCSCc1cc(C)c(O)c(CSCCCCCCCC)c1 | 1.77% (inactive) |
| O=C(c1ccc(O)cc1)c1ccc(Cl)cc1 | -3.89% (inactive) |
| CC(C(=O)O)c1ccc(CC2CCCC2=O)cc1 (configuration not stated) | -4.03% [at 30.3 µM] (inactive) |
| Nc1ccc(S(=O)(=O)Nc2ccnn2-c2ccccc2)cc1 | -3.47% [at 13.5 µM] (inactive) |
| Oc1cccc2[nH]ccc12 | 6.75% [at 30.3 µM] (inactive) |
| C/C=C\C/C=C/CCCCCCCCOC(C)=O | -16.5% (inactive) |
| CCOC(=O)N1CCC(Nc2ccc(Cl)cc2N)CC1 | -0.848% [at 30.3 µM] (inactive) |
| CC(C)(O)c1ccc(CNC(=O)c2cccnc2Oc2ccc(F)cc2)cc1 | 14.5% (inactive) |
| NCC1CCC(C(=O)Oc2ccc(CCC(=O)O)cc2)CC1 (configuration not stated) | 1.74% [at 30.3 µM] (inactive) |
| Clc1ccnc(Cl)n1 | 1.11% (inactive) |

Tested on: not listed separately
Experiment: p53 small molecule agonists, cell-based qHTS assay (AID 1963582; active means well fitted activation curve with a large enough effect in the signal ratio in the repeat runs, not every such curve was filed as active; the % refers to the signal ratio)
Conditions: HCT-116 p53RE-bla reporter, beta-lactamase FRET ratio, 16 h; series mostly up to 66 µM; activation: at the top concentration
Method in brief: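 Compounds are pin-transferred in DMSO onto p53RE-bla cells and incubated 16 h at 37 C. The B/G FRET beta-lactamase substrate is then applied for 2 h at RT and fluorescence recorded.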

| Compound | activation |
| --- | --- |
| O=C(O)c1cc(C(=O)O)c(C(=O)O)cc1C(=O)O | -2.71% (inactive) |
| COS(=O)(=O)C(F)(F)F | -6.32% (inactive) |
| CC(C)(Sc1cc(C(C)(C)C)c(O)c(C(C)(C)C)c1)Sc1cc(C(C)(C)C)c(O)c(C(C)(C)C)c1 | 0.0411% [at 30.3 µM] (inactive) |
| CC(C)NCCCC1(C(N)=O)c2ccccc2-c2ccccc21 | -2.72% [at 30.3 µM] (inactive) |
| CCCCCc1ccc(N)cc1 | -7.11% (inactive) |
| CC/C=C\CCOC(=O)c1ccccc1O | 0.25% (inactive) |
| CCCCCCCCCCCCCCNCCO | 5.24% [at 30.3 µM] (inactive) |
| Cc1cc2c(s1)Nc1ccccc1N=C2N1CCN(C)CC1 | 0.0756% [at 30.3 µM] (inactive) |
| CC1(C)CC(OC(=O)CCCCCCCCC(=O)OC2CC(C)(C)NC(C)(C)C2)CC(C)(C)N1 | -3.4% [at 13.5 µM] (inactive) |
| FC(F)(F)C(F)(F)C(F)(F)C(F)(F)C(F)(F)C(F)(F)C(F)(F)C(F)(F)Br | -2.24% [at 30.3 µM] (inactive) |
| C[C@H]1O[C@H](O[C@H]2[C@H](O)[C@@H](O)[C@@H](O[C@H]3[C@H](O)[C@@H](O)[C@H](O)O[C@@H]3CO)O[C@@H]2CO)[C@H](O)[C@@H](O)[C@@H]1N[C@H]1C=C(CO)[C@@H](O)[C@H](O)[C@H]1O | 1.26% [at 30.3 µM] (inactive) |
| CCCCCCCCCCCCCCBr | 4.71% (inactive) |
| Cc1ccc2c(c1)c1c3n2CCNC3CCC1 (configuration not stated) | -1.03% [at 30.3 µM] (inactive) |
| O=C(O)CCCC[P+](c1ccccc1)(c1ccccc1)c1ccccc1 | -4.51% [at 30.3 µM] (inactive) |
| CC(C)C1OCCN1CCOC(=O)NCCCCCCNC(=O)OCCN1CCOC1C(C)C (configuration not stated) | -1.22% (inactive) |
| CC(C(=O)O)c1ccc(CC2CCCC2=O)cc1 (configuration not stated) | -4.1% [at 30.3 µM] (inactive) |
| Nc1ccc(S(=O)(=O)Nc2ccnn2-c2ccccc2)cc1 | 1.07% [at 13.5 µM] (inactive) |
| Oc1cccc2[nH]ccc12 | -0.534% [at 30.3 µM] (inactive) |
| CC(C)OCC1CO1 (configuration not stated) | 0.131% (inactive) |
| CCOC(=O)N1CCC(Nc2ccc(Cl)cc2N)CC1 | -3.21% [at 30.3 µM] (inactive) |
| CC(C)(O)c1ccc(CNC(=O)c2cccnc2Oc2ccc(F)cc2)cc1 | -3.87% (inactive) |
| NCC1CCC(C(=O)Oc2ccc(CCC(=O)O)cc2)CC1 (configuration not stated) | 0.291% [at 30.3 µM] (inactive) |
| O=C(CCCl)NCc1ccccc1 | 0.0479% [at 30.3 µM] (inactive) |
| CCN1CCCC1CNC(=O)c1cc(S(=O)(=O)CC)c(N)cc1OC (configuration not stated) | -1.86% [at 30.3 µM] (inactive) |
| O=C(CCOCCOCCOCCOCCC(=O)Nc1c(I)cc(I)c(C(=O)O)c1I)Nc1c(I)cc(I)c(C(=O)O)c1I | -3.56% [at 30.3 µM] (inactive) |
| CC(C)C(=O)Nc1cccc(C(F)(F)F)c1 | 0.681% [at 30.3 µM] (inactive) |

Molecular target: 5-hydroxytryptamine receptor 2A (Homo sapiens) (UniProt P28223)
Sequence (P28223 whole entry, looked up): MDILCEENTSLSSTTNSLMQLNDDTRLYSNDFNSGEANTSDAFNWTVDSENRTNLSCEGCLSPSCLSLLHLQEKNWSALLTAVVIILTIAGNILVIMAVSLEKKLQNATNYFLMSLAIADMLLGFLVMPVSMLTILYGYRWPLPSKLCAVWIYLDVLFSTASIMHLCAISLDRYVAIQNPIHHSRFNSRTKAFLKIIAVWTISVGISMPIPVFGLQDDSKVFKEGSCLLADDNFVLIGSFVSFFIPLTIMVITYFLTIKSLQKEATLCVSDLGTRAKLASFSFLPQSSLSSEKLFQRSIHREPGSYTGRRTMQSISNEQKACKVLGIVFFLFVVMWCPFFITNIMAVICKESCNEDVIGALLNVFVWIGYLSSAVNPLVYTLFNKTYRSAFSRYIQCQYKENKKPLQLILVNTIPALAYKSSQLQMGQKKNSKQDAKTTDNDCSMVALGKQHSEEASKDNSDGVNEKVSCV
Experiment: 5-hydroxytryptamine receptor 2A (HTR2A) small molecule antagonists, cell-based qHTS assay (AID 1963586); further: nearly all actives have a fitted effect of over 45% in size; further: potency means the concentration at half of the fitted maximal effect
Conditions: HTR2A-CHO cells, DOI-induced calcium flux, fluorescence; series mostly up to 61.5 µM; activity, negative = inhibition: at the top concentration
Method in brief: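 Antagonist-mode intracellular calcium assay: DOI (4 nM) added after 5 min compound pre-incubation at room temperature to dye-loaded HTR2A-CHO cells. Fluorescence followed for 3 min, sampled every second.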

| Compound | activity, negative = inhibition | Potency |
| --- | --- | --- |
| O=C(O)c1cc(C(=O)O)c(C(=O)O)cc1C(=O)O | -3.65% (inactive) |  |
| O=S(=O)(O)c1ccc(N=Nc2c(O)ccc3ccccc23)cc1 | 50.3% (inactive) |  |
| COS(=O)(=O)C(F)(F)F | -8.69% (inactive) |  |
| O=C(NS(=O)(=O)/C=C/c1ccccc1)c1ccc(F)cc1Cl | -0.869% (inactive) |  |
| Nc1c(N=Nc2ccc(-c3ccc(N=Nc4cc(S(=O)(=O)O)c5ccccc5c4N)cc3)cc2)cc(S(=O)(=O)O)c2ccccc12 | 74.9% (inactive) |  |
| CCCCCc1ccc(N)cc1 | 8.81% (inactive) |  |
| CC/C=C\CCOC(=O)c1ccccc1O | -6.66% (inactive) |  |
| O=C1OC(O)C(C(Cl)Cl)=C1Cl (configuration not stated) | 19% (inactive) |  |
| CC1(C)CC(OC(=O)CCCCCCCCC(=O)OC2CC(C)(C)NC(C)(C)C2)CC(C)(C)N1 | -5.05% [at 12.7 µM] (inactive) |  |
| C=CC(=O)OCCOCCOC(=O)C=C | 67.5% (inactive) |  |
| FC(F)(F)C(F)(F)C(F)(F)C(F)(F)C(F)(F)C(F)(F)C(F)(F)C(F)(F)Br | 10.9% [at 28.5 µM] (inactive) |  |
| C=CC(=O)OCCOCC(CC)(COCCOC(=O)C=C)COCCOC(=O)C=C | 40.8% (inactive) |  |
| CCCCCCCCCCCCCCBr | 22.2% (inactive) |  |
| Cc1ccc2c(c1)c1c3n2CCNC3CCC1 (configuration not stated) |  | 18.3 µM (active) |
| O=C(O)CCCC[P+](c1ccccc1)(c1ccccc1)c1ccccc1 | -14.7% [at 28.5 µM] (inactive) |  |
| CC(C)C1OCCN1CCOC(=O)NCCCCCCNC(=O)OCCN1CCOC1C(C)C (configuration not stated) | -7.41% (inactive) |  |
| CCCCCCCCSCc1cc(C)c(O)c(CSCCCCCCCC)c1 | 3.2% (inactive) |  |
| O=C(c1ccc(O)cc1)c1ccc(Cl)cc1 | -26.9% (inactive) |  |
| CC(=O)Oc1cc(C(C)C)c(OCCN(C)C)cc1C | -34.9% [at 28.5 µM] (inactive) |  |
| CN(C)CCCOC1(Cc2ccccc2)CCCCCC1 |  | 10.3 µM (active) |
| Oc1cccc2[nH]ccc12 | 7.23% [at 28.5 µM] (inactive) |  |
| C/C=C\C/C=C/CCCCCCCCOC(C)=O | -14.8% (inactive) |  |
| CC(C)OCC1CO1 (configuration not stated) | 85.4% (inactive) |  |
| CC(C)(O)c1ccc(CNC(=O)c2cccnc2Oc2ccc(F)cc2)cc1 | -48.2% (inactive) |  |
| O=C(CCCl)NCc1ccccc1 | -13.1% [at 28.5 µM] (inactive) |  |
| CCCC(=O)c1cc(O)c(O)cc1O | 41.3% (inactive) |  |
| CC(C)C(=O)Nc1cccc(C(F)(F)F)c1 | -4.99% [at 28.5 µM] (inactive) |  |
| Clc1ccnc(Cl)n1 | 2.4% (inactive) |  |
